Measurements from ChEMBL document CHEMBL3988442, “University of Dundee, Small-Polar-MMV Screening Library” (2021).
Among all 69,000 compounds or so, about 420 (0.61%) showed an effect of 50% or more. Shown is part of a subset that was picked to be rich in strong results.

Target: T1, Histidine--tRNA ligase (Leishmania infantum) (UniProt A4I591)
T1 sequence (whole entry): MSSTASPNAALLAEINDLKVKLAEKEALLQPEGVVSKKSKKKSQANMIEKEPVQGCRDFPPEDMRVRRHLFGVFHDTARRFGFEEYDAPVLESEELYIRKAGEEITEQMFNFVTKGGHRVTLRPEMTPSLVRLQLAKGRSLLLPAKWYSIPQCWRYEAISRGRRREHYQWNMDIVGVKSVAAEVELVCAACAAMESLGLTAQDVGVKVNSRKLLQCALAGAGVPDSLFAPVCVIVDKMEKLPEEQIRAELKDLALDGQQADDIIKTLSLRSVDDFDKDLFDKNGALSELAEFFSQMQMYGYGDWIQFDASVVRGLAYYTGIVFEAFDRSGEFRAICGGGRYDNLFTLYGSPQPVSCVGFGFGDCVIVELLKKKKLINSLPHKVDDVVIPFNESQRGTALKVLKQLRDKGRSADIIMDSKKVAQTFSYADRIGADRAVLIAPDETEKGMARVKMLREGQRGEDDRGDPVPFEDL
Test: Leishmania infantum Histidine tRNA synthetase (LdHisRS)
Assay type: functional
Design: scale not given: in the data most compounds retested in dose-response had high values
Conditions: 30 µM

Compound | Percent Effect
O=C1CCC(C(=O)Nc2ccc(=O)n(Cc3ccc(Cl)c(Cl)c3)c2)N1 (stereo not drawn) | 95.2%
Cc1cc(C(=O)NCc2cccnc2N2CCc3ccccc3C2)[nH]n1 | 21.4%
O=S(=O)(CCCn1cncn1)Cc1ccc(F)cc1Cl | 109%
O=C(NCc1ccco1)[C@@H]1CC[C@@H]2[C@@H](CCN2Cc2ccc(F)cc2)O1 | 69.9%
Cc1ncsc1C(=O)N1CC[C@@H]2[C@@H](CC1)OCCN2c1cccnc1 | 10.5%
Cc1ccc(N2CC[C@@H]3O[C@@H](c4ccncn4)C[C@H]3C2)nn1 | 16.2%
Cc1n[nH]c(C)c1-c1cc(-c2ccc[nH]2)nc(N)c1C#N | 27.5%
CN1C(=O)[C@H]2CC[C@@H]1CN(c1ncnc3ccsc13)C2 | 19.8%
COCc1nc2c(o1)CN(C(=O)NCc1ccccc1)C2 | 16%
O=C1C[C@H]2[C@@H](CCN2C(=O)c2ccc[nH]2)N1CCN1CCCC1 | 8.06%
CC(C)NC(=O)N1CC[C@@H]2CN(Cc3ccccc3)S(=O)(=O)[C@@H]2CC1 | 1.5%
CNc1cc(-c2ccc(COCCN)cc2)c2cc[nH]c2n1 | 20.5%
Cc1ccc(NC(=O)Nc2c(O)oc3ccccc3c2=O)cc1C | 16.1%
CNC(=O)[C@@]12CCCN(c3ncccn3)[C@@H]1CN(c1ncc(F)cn1)C2 | 16.8%
COCCN1CCCC(C)(c2cc(O)[nH]n2)C1 (stereo not drawn) | 47.1%
CS(=O)(=O)NC[C@]12COC[C@H]1CN(C(=O)C1CC=CC1)C2 | -44.5%
Cc1nnc(NC(=O)CN2CCc3nn(C)c(=O)cc3C2)s1 | 9.62%
CCc1cnc(CN(C)C(C)C(=O)N2CCc3ccccc3C2)s1 (stereo not drawn) | 9.09%
OC[C@H]1CC[C@]2(CC1)CN(Cc1ccsc1)Cc1ccccc1O2 | 16.5%
CN(C)CCCN(C)c1nccc(N2CCN[C@H]3CS(=O)(=O)C[C@H]32)n1 | 12.9%
CC(C)NC(=O)[C@H]1C[C@@H]2[C@@H](C1)OCCN2Cc1ccco1 | 5.56%
COc1ccccc1C(=O)NC(c1ccccn1)[C@H]1CC[C@H](CN)CC1 (stereo partly drawn) | 88.4%
Cc1nccc(-c2cccc(NCC(=O)N3CCCCCCC3)c2)n1 | -19.7%
O=C1CC[C@]2(CC[C@@H](NC3CCOCC3)CC2)N1Cc1ccccc1 | 7.77%

Compound | Percent Effect
CC(C)c1ccc(C(CN)N2CCc3sccc3C2)cc1 (stereo not drawn) | 17.8%
Cc1cc(C(=O)Nc2cccn(Cc3ccccc3)c2=O)no1 | 23.9%
COc1ccccc1C1(CNCc2ccc([S+](C)[O-])cc2)CC1 (stereo not drawn) | 12.1%
O=C(c1ccnnc1)N1CCO[C@H]2[C@@H](OCc3cccnc3)CC[C@@H]21 | 25.7%
COCc1nc(CNc2cccc(-c3nc(C)c(C)o3)c2)cs1 | 0%
CC(=O)N(Cc1noc(C)n1)C1CCN(Cc2cccc(C#N)c2)C1 (stereo not drawn) | 63.2%
CCNC(=O)N1CCc2ccc(NC(=O)NCc3ccsc3)cc21 | 31.7%
c1ccc(-c2cc(CN3CCCC(Cn4cncn4)C3)on2)cc1 (stereo not drawn) | 8.55%
COCCN1CCCn2cnc(CNC(=O)N(C)C)c2C1 | 9.4%
O=C(O)c1c[nH]c2cc(NS(=O)(=O)c3cccc(F)c3F)ccc12 | 36.5%
COc1ccc(-c2noc(CN3CCc4cncnc4C3)n2)cc1 | 50.4%
Cc1oncc1C(=O)N[C@@H]1CN(c2ncccn2)C[C@@H]2CCCO[C@@H]21 | 20%
Cc1nnc(N2C[C@H](C(=O)NCC3CC3)[C@@H]3CCO[C@@H]3C2)s1 | 2.91%
COc1cccn(Cc2nnc(-c3cccc(F)c3)o2)c1=O | 91.8%
COc1ccccc1C1(CNCc2cccc(C#N)c2)CCOCC1 | 49.5%
O=C(Nc1cnccn1)[C@H]1COC[C@H]2CN(c3ncc(F)cn3)C[C@H]21 | 18.8%
COCCN(C(=O)c1cnccn1)c1nc2c(s1)CCc1c-2cnn1C | 51%
COCc1nc2cc(NCc3ccc(C)o3)ccc2o1 | 102%
CC(=O)Cc1c(C)nn(-c2cncc(C(N)=O)c2)c1C | 16.5%
NC(=O)c1ccc(N2CCCCC2)c(NC(=O)c2cc(Br)ccc2Cl)c1 | 80.7%
Cc1cnc(N2CC[C@@H]3O[C@@H](COCc4ccccn4)CC[C@@H]32)nc1 | 13%
CCCn1nc2c(cc1=O)CN(c1ncnc3sccc13)CC2 | 15.3%
COCC(=O)N1C[C@@H](OCc2cccnc2)[C@H]2OCCC[C@@H]21 | 14.6%
COc1ccc(CN2C[C@@H]3CC[C@H](C2)N(S(C)(=O)=O)C3)cc1 | 10%

Compound | Percent Effect
Cc1nnc(NCC2(c3ccccc3)CC2)c(C#N)c1C | 9.62%
COc1cccc(CN2CCN(CC(C)C)C(=O)C2C)c1O (stereo not drawn) | 98.9%
Cc1nc(CN2CCCC2c2noc(C3CC3)n2)nc2ccccc12 (stereo not drawn) | 42.2%
Cn1ccc2c(-c3cc(N4CCOCC4)ncn3)ccnc21 | 9.52%
Cn1ncc2c1NC(=O)CC2c1c(Cl)cccc1Cl (stereo not drawn) | 25%
CCS(=O)(=O)NC[C@]12COC[C@H]1CN(CCc1ccccc1)C2 | 2.63%
CCCS(=O)(=O)N1C[C@@H](Oc2ccccn2)[C@H]2OCCC[C@H]21 | 9.73%
CCC(CC)C(=O)Nc1ccc2oc(=O)n(CCN(C)C)c2c1 | 15.2%
Cn1cc(C(=O)N2CC[C@@H]3[C@@H]2CCN3Cc2cccc(C#N)c2)cn1 | 3%
Cc1nnc(NCC(c2ccco2)N2CCCC2)c(C#N)c1C (stereo not drawn) | 60.3%
Cc1cccc(CN2C(=O)CO[C@@H]3CN(Cc4nccn4C)C[C@H]32)c1 | 17.3%
Cn1cc(C(=O)N2CCCC2c2ccc3c(c2)OCO3)ccc1=O (stereo not drawn) | 12.1%
CC(C)(C)c1cc(NC(=O)CN2CCc3cncnc3C2)on1 | 19.6%
CC(C)c1cc(NC(=O)CN2CCc3nn(C)c(=O)cc3C2)on1 | 78.8%
COc1ccc(N2CCC(N3CCOC(C(F)(F)F)C3)CC2)cc1 (stereo not drawn) | 14.3%
O=C1CC[C@H]2[C@H](CCN2C(=O)C2CCOCC2)N1Cc1ccncc1 | 17.5%
O=C1CC[C@H]2CN(C3CCOCC3)CC[C@H]2N1CCC1=CCCCC1 | 15.6%
COc1ncc(-c2cc(NC3CCCC3)nc3[nH]ccc23)c(OC)n1 | 21.3%
Cc1oncc1C(=O)N1CC[C@H]2[C@@H]1CCC(=O)N2CC1CC1 | 0%
NC(=O)c1cc(-n2cc(-c3cccc(C(=O)O)c3)cn2)cs1 | 10.5%
CNC(=O)[C@@H]1[C@@H](c2ccccc2)CN2CCN(Cc3ccccn3)C[C@H]12 | 8.16%
CCN(CC)[C@H]1COC[C@@H]2CN(Cc3cnn(C)c3)C[C@@H]21 | 15.8%
Cc1c(CN2CCOCC2)c(O)n(CCc2ccccc2)c(=O)c1C#N | 60.5%
O=C(NCc1cccc(F)c1)Nc1ccn(CCN2CCOCC2)n1 | 11.2%

Compound | Percent Effect
CSc1nc(N)cc(N2C[C@@H]3CC[C@H](C2)N(CC2CC2)C3=O)n1 | 24.7%
O=C1O[C@@H]2CN(Cc3ccncc3)C[C@@H]2N1CCCN1CCOCC1 | -6.67%
Cc1nccn1CCCn1cncc1-c1ccc2c(c1)CC(C)N2C (stereo not drawn) | 65.8%
COCc1nc2cc(NCc3ccncc3)ccc2o1 | 100%
c1cnc(N2CCO[C@H]3[C@H](OCc4cccnc4)CC[C@@H]32)nc1 | -9.73%
CO[C@H]1CCN(C(=O)c2ccsc2)[C@@H]2CN(CC3CC3)C[C@H]12 | 5.77%
O=C(CCc1n[nH]c2c1CCCC2)N1C[C@@H]2CC[C@H](C1)N(CC1CC1)C2 | 56.5%
COC(=O)c1ccc(OC)c(Cn2cc(N)cn2)c1 | 50.6%
CS(=O)(=O)N1C[C@@H]2CC[C@H](C1)N(Cc1ccsc1)C2 | 31.2%
O=C1CO[C@H]2CN(S(=O)(=O)c3ccccc3)C[C@H]2N1Cc1ccccc1 | 25%
CN1CCN(c2ccccc2NC(=O)NCCc2ccc(O)cc2)CC1 | 21.5%
CC(C)N(C)C[C@H]1OC[C@@H]2CCN(Cc3cccc(C#N)c3)C[C@@H]21 | 10%
CNc1nc2c(s1)C(c1c(F)cccc1Cl)CC(=O)N2 (stereo not drawn) | 120%
COCc1nc2cc3c(cc2c(=O)o1)OCCCO3 | 15.7%
O=C(NC[C@H]1CCCC[C@H]1O)c1ccc2nc(-c3ccco3)[nH]c2c1 | 63.4%
CC(C)c1nc2cc(NC(=O)Cn3ccc(=O)[nH]c3=O)ccc2o1 | 14%
Cc1nnc([C@@]23CCO[C@@H]2CCN(Cc2nccs2)C3)o1 | 7.92%
CCO[C@@H]1CC[C@H]2[C@H]1OCCN2S(=O)(=O)C1CC1 | 4.17%
Cc1c(-c2cnn(C)c2)nc(N)c(C#N)c1-c1ccc(CO)o1 | 19.7%
CCc1cc(N2CCSCC2)n2nc(C)c(C)c2n1 | -0.971%
CC(C)CNc1nc(C(=O)/N=c2\[nH]nc(C(C)(C)C)s2)cs1 | 1.91%
Cc1cc(O)ncc1NS(=O)(=O)c1cccc(F)c1F | 95.2%
Cc1csc(C2(NCc3csc(C4CC4)n3)CCCC2)n1 | 8.6%
COCC(=O)N1C[C@H]2CNC[C@@]2(C(=O)NCc2cc(C)n[nH]2)C1 | 1.43%

Compound | Percent Effect
COCCNC(=O)[C@H]1CN(Cc2nccs2)C[C@H]2OCC[C@@H]12 | 15.2%
COCCOc1ncccc1C(=O)N1CCCCC1c1nccs1 (stereo not drawn) | 14.9%
Cn1nc2c(cc1=O)CN(CCN1CCCC1=O)CC2 | 4.39%
Cc1noc(C)c1CN1CCO[C@H]2CN(C(=O)C3CCOCC3)C[C@H]21 | 7.96%
CCn1ncc(CN2C[C@@H]3CCCN3C[C@H]2CCSC)c1C | -58%
O=C1CC[C@@H]2[C@@H](CCN2C(=O)c2ccsc2)N1Cc1ccncc1 | 14.7%
Cc1cccc(CN2C[C@@H]3CN(C(=O)NC(C)C)C[C@@H]3C2=O)c1 | 12.3%
Cc1cccc(N2Cc3nc(=O)n(Cc4cccc(F)c4)n3C2=O)c1 | 14.1%
CS(=O)(=O)c1ccc(OCCCN2CCc3cncnc3C2)cc1 | 12.5%
Cc1noc([C@@H]2C[C@H]3CN(CC4CCOCC4)C[C@H]3O2)n1 | 10.5%
CC(C)CN1C[C@H]2C[C@H](C(=O)N3CCCC3)[C@@H](C1)O2 | 13.2%
Cc1nc(CN2CC[C@@H]3O[C@@H](C(=O)N4CCOCC4)C[C@@H]32)cs1 | 17.4%
Cc1noc(C[C@@H]2COC[C@H]3CN(S(=O)(=O)C4CC4)C[C@@H]23)n1 | 12.8%
Cc1nn(C)c(C)c1CCn1cncc1-c1ccc2c(c1)CC(C)N2C (stereo not drawn) | 53.7%
CNc1nc(C)c(-c2nc(-c3c(C)ncc4c3CCNC4)no2)s1 | 7.79%
COCC(=O)N[C@H]1C[C@H]2C(=O)NC[C@@H](CCC(=O)NC3CC3)N2C1 | 5.56%
COCCOc1ccc(F)cc1NCc1nc2ccccc2n1C | 13.2%
CCc1ccc2c(C3CN(C(C)=O)C3)ncn2c1 | 17.6%
COc1cc(N2C[C@H](C(=O)N3CCCC3)[C@@H]3CCO[C@@H]3C2)ncn1 | 8.06%
COc1ccccc1-c1ccccc1CC1(C(=O)O)CCNCC1 | 2.84%
Cc1noc(C)c1CNc1ccc2nc(C3CC3)sc2c1 | 75.9%
O=C(c1ccco1)N1C[C@H]2CCCN(Cc3ccoc3)[C@H]2C1 | 16.4%
